# Data from publication PMC7862700, “An all-to-all approach to the identification of sequence-specific readers for epigenetic DNA modifications on cytosine”.
# Legend:
# Assay in all cases: DAPPL (digital affinity profiling via proximity ligation, sequencing); 10 mM Tris-HCl pH 7.5, 50 mM NaCl, 1 mM DTT, 4% glycerol, room temperature, 30 min; GST-TFs on glutathione beads, 16-mer random dsDNA library, 0.1% formaldehyde crosslink after washing; high values mean tight binding
# Conditions in all cases: protein: recombinant; tags: N-terminal GST; dsDNA, one strand shown
# ELK1 = molecular target: T1, ELK1 (Homo sapiens, UniProt P19419 1-428)
# T1 sequence: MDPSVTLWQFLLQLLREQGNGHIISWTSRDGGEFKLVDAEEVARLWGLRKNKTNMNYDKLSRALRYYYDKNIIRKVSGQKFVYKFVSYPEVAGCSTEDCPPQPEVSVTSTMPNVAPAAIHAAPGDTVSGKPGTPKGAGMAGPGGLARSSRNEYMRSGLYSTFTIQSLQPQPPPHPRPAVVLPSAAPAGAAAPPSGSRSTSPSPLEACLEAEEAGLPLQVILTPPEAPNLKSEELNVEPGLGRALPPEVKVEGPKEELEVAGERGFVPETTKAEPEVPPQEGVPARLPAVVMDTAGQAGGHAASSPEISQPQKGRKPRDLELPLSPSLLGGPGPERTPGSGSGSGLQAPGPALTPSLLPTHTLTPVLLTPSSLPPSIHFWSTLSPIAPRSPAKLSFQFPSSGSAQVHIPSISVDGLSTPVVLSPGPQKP
# In short: (§1)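 The binding signal reported is, for every hexamer, its read frequency for a factor over its read frequency for the tag-only sample. Reads came from pools of yeast-expressed, GST-fused human transcription factors on glutathione beads, barcoded with DNA and mixed with that sample, which were incubated with 200 nmole of a random double-stranded 16-mer DNA library in Tris/NaCl/DTT/glycerol buffer at room temperature for 30 min. After washing, the pools were crosslinked with 0.1% formaldehyde, proximity-ligated with BsaI/T4 ligase for 1 h at 37 °C, PCR-amplified and sequenced on an Illumina NextSeq500.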
# GABPA = molecular target: T2, GABPA (Homo sapiens, UniProt Q06546 1-454)
# T2 sequence: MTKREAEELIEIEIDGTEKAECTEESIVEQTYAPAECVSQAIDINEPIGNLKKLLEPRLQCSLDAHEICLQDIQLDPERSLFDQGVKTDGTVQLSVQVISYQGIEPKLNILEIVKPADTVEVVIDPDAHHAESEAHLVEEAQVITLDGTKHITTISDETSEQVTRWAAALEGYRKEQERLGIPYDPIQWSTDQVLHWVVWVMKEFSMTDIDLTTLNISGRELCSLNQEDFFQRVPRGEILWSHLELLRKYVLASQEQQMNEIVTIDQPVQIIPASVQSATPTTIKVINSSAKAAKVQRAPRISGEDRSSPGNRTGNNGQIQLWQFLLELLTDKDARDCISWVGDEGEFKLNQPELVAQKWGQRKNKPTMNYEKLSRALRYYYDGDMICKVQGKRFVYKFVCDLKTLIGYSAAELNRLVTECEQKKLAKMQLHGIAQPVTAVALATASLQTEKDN
# In short: as §1
# ERG = molecular target: T3, ERG (Homo sapiens, UniProt P11308 1-479)
# T3 sequence: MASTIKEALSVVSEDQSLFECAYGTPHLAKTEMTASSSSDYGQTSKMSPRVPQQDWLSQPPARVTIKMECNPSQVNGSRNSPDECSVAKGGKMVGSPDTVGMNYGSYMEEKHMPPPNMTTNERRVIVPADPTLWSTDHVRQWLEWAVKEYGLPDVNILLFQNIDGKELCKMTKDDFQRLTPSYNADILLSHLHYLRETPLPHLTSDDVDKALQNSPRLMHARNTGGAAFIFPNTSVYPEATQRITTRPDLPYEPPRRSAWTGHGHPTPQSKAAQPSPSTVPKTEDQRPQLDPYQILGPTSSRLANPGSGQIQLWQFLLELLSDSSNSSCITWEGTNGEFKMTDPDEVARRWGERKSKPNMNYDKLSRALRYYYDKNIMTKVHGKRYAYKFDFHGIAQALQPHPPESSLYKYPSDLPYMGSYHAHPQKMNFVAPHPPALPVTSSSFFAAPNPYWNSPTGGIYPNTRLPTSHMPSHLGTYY
# In short: as §1
# ELF1 = ELF1 (Homo sapiens, UniProt P32519 1-619)
# Sequence of ELF1 (P32519 whole entry): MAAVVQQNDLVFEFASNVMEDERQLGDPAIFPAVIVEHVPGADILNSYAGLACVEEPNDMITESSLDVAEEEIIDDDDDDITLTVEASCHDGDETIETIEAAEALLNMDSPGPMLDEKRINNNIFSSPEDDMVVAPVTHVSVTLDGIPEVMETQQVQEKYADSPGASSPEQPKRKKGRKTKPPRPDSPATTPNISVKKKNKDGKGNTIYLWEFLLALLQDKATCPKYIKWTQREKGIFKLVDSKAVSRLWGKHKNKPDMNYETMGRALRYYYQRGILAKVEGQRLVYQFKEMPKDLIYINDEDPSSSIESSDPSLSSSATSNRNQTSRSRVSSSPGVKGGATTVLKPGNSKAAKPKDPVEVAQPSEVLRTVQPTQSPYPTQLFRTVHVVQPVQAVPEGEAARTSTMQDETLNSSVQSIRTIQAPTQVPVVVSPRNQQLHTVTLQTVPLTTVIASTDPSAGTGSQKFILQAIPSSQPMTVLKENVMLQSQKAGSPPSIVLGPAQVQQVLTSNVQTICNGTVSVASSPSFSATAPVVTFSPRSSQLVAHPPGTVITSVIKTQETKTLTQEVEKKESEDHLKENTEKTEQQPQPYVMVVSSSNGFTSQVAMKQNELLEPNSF
# In short: as §1
# SPIB = SPIB (Homo sapiens, UniProt Q01892 1-262)
# Sequence of SPIB (Q01892 whole entry): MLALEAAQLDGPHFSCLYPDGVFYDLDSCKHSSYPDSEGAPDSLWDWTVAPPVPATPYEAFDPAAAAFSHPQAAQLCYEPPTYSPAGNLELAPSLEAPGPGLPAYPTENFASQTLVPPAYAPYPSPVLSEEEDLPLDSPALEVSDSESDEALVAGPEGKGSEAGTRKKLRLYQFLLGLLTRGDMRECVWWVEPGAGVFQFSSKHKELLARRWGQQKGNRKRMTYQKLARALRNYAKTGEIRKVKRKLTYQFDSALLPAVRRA
# In short: as §1
# FEV = molecular target: T4, FEV (Homo sapiens, UniProt Q99581 1-238)
# T4 sequence: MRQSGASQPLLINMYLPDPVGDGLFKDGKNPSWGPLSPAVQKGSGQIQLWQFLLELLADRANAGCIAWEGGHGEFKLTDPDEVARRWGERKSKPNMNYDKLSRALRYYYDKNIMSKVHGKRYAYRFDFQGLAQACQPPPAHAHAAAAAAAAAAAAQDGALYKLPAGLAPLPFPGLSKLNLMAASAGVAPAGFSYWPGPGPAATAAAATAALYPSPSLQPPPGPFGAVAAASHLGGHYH
# In short: as §1
# ETV5 = ETV5 (Homo sapiens, UniProt P41161 1-510)
# Sequence of ETV5 (P41161 whole entry): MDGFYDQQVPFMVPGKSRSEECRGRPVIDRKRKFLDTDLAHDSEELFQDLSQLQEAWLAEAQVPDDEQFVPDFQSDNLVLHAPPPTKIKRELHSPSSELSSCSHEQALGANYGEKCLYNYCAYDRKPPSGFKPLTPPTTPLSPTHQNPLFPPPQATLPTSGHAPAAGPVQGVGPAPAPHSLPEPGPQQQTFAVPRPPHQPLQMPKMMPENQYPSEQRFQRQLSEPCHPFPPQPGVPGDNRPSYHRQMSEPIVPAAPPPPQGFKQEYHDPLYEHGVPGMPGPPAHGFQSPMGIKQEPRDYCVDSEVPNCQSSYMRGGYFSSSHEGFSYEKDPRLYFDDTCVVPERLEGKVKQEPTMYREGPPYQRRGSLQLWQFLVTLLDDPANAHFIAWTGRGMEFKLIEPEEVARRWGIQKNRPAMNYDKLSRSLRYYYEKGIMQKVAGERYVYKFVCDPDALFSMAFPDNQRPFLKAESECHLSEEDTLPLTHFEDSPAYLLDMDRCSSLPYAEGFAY
# In short: as §1
# ELF4 = ELF4 (Homo sapiens, UniProt Q99607 1-663)
# Sequence of ELF4 (Q99607 whole entry): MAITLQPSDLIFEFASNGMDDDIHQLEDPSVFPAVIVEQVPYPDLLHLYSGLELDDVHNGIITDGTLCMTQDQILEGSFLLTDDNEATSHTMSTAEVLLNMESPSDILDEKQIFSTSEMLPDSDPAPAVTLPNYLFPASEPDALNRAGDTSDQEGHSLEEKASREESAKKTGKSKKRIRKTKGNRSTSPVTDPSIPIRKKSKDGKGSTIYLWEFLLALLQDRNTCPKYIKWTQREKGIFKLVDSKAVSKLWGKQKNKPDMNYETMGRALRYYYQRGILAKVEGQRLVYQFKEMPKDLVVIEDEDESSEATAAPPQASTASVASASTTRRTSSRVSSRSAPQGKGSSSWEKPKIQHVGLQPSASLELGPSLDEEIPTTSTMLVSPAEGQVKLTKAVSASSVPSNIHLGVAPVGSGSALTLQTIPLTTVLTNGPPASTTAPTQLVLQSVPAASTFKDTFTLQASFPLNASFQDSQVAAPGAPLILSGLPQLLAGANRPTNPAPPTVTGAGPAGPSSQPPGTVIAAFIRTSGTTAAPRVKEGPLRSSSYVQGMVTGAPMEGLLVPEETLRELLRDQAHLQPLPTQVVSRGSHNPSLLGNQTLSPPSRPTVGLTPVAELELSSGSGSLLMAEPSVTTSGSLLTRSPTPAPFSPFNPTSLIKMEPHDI
# In short: as §1
# ELK4 = molecular target: T5, ELK4 (Homo sapiens, UniProt P28324-2 1-405)
# T5 sequence: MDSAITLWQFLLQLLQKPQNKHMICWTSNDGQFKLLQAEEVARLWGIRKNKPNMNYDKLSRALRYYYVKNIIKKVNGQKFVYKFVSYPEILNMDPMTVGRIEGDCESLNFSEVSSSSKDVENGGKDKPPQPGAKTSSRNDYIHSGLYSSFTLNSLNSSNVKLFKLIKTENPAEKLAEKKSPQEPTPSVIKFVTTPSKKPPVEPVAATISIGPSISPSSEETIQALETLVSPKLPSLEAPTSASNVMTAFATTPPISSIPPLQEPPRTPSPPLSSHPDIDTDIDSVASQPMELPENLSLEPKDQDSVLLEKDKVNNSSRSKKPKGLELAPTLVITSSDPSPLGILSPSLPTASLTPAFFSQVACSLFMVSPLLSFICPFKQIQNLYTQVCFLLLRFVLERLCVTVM
# In short: as §1
# ETV2 = molecular target: T6, ETV2 (Homo sapiens, UniProt O00321 1-342)
# T6 sequence: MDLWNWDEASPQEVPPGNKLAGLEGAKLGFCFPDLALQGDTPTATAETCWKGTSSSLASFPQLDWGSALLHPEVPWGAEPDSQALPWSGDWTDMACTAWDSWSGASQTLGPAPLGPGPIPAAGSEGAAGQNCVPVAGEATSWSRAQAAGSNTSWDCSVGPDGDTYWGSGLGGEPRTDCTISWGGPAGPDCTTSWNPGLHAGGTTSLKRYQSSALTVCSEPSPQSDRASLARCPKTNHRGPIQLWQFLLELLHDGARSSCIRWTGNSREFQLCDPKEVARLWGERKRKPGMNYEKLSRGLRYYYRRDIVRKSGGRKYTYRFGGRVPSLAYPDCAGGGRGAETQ
# In short: as §1
# ELF3 = molecular target: T7, ELF3 (Homo sapiens, UniProt P78545 1-371)
# T7 sequence: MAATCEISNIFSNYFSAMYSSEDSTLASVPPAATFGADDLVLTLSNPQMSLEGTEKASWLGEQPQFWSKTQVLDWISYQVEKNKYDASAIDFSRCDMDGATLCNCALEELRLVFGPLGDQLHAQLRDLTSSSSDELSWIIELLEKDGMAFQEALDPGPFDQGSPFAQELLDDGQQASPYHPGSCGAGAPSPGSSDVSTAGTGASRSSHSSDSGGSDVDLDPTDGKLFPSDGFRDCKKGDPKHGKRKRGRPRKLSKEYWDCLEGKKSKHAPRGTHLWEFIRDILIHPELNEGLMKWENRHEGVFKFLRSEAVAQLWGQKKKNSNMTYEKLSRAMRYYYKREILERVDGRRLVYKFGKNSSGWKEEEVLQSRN
# In short: as §1
# ETV1 = ETV1 (Homo sapiens, UniProt P50549 1-477)
# Sequence of ETV1 (P50549 whole entry): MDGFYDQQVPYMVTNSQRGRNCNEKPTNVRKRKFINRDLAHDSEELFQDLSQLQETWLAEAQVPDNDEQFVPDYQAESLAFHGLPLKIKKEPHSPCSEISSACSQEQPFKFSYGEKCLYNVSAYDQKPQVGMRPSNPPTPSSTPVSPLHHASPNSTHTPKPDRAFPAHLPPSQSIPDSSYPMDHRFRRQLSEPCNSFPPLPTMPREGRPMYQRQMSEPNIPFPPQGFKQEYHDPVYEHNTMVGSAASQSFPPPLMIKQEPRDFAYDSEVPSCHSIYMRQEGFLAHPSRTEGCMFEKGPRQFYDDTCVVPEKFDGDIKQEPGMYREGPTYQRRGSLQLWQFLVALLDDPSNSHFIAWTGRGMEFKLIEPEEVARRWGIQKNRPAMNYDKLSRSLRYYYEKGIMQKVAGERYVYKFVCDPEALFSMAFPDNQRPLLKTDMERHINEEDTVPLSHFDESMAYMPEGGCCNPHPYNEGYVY
# In short: as §1
# ERF = molecular target: T8, ERF (Homo sapiens, UniProt P50548 1-548)
# T8 sequence: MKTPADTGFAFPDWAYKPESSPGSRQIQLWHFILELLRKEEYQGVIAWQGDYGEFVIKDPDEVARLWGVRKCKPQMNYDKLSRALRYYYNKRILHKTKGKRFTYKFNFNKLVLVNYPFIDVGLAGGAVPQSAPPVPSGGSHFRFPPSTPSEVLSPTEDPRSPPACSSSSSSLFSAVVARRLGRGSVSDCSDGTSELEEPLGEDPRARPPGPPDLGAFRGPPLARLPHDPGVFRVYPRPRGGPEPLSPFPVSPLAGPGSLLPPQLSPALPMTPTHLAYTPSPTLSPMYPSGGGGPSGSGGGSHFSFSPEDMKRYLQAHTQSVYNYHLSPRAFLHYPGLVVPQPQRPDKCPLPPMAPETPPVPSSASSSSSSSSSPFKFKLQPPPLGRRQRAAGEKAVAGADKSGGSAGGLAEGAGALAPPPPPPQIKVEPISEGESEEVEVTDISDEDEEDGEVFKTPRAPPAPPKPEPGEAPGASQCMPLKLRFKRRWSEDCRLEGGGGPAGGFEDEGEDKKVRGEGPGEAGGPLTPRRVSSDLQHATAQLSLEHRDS
# In short: as §1
# ETV3L = molecular target: T9, ETV3L (Homo sapiens, UniProt Q6ZN32 1-361)
# T9 sequence: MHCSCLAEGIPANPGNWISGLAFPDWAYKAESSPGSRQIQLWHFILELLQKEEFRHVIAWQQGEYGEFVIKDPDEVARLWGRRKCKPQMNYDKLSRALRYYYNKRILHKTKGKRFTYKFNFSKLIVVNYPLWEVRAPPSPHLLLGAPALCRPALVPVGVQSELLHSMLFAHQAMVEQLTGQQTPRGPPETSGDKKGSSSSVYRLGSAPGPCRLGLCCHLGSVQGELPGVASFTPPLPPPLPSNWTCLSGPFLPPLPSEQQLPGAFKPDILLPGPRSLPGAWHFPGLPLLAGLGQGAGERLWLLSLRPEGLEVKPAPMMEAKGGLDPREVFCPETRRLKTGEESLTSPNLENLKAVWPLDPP
# In short: as §1
# ETS2 = molecular target: T10, ETS2 (Homo sapiens, UniProt P15036 1-469)
# T10 sequence: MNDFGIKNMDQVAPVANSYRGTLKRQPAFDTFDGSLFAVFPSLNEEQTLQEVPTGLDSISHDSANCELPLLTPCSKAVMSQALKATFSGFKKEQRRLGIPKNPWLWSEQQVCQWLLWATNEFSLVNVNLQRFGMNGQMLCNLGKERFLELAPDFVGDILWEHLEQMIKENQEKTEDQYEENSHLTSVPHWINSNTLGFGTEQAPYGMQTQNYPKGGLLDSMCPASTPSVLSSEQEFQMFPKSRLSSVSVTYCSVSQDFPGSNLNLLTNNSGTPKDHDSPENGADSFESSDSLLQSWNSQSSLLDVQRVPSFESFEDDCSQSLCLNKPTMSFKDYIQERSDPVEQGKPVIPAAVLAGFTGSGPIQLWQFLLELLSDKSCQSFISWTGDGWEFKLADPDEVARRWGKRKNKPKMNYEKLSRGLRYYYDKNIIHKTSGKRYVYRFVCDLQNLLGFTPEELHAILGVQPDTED
# In short: as §1
# SPDEF = molecular target: T11, SPDEF (Homo sapiens, UniProt O95238 1-335)
# T11 sequence: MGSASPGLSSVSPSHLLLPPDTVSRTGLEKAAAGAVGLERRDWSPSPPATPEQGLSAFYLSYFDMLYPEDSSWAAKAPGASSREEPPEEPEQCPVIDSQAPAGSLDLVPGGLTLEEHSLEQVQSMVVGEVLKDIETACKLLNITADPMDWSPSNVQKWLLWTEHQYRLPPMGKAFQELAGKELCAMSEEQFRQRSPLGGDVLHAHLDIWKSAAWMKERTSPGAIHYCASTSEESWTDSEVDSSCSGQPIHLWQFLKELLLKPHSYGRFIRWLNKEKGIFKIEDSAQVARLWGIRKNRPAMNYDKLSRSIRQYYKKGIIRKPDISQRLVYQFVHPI
# In short: as §1
# ETV7 = molecular target: T12, ETV7 (Homo sapiens, UniProt Q9Y603 1-341)
# T12 sequence: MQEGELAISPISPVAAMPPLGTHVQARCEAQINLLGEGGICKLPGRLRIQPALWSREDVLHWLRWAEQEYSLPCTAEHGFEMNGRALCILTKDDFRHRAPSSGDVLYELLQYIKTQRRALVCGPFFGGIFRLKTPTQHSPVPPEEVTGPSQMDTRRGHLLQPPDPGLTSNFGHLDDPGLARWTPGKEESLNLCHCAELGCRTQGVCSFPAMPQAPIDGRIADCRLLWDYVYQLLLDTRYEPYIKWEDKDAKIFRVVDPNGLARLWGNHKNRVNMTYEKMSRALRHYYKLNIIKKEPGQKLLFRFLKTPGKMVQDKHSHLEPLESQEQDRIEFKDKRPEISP
# In short: as §1
# ETV3 = molecular target: T13, ETV3 (Homo sapiens, UniProt P41162-2 1-143)
# T13 sequence: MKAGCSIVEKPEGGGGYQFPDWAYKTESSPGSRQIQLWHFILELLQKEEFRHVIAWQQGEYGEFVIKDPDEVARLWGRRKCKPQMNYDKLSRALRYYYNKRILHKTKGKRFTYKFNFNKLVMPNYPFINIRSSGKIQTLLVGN
# In short: as §1
# ETV6 = ETV6 (Homo sapiens, UniProt P41212 1-452)
# Sequence of ETV6 (P41212 whole entry): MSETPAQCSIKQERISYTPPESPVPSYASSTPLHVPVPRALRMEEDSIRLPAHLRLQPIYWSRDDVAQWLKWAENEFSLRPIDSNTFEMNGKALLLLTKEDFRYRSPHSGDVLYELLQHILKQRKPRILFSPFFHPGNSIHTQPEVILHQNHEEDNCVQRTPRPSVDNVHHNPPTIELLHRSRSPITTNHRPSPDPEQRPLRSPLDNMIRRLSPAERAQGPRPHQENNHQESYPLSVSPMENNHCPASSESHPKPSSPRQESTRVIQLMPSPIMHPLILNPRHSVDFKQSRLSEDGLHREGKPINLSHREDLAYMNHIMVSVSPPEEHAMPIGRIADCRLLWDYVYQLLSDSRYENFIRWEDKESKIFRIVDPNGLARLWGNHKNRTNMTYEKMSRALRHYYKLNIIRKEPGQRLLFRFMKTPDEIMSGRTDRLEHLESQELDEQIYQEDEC
# In short: as §1
sequence,measurement,setting,value
ATCAAA,binding signal,ELK1,"1.05 fold enrichment (6-mer frequency, TF over GST control)"
same,binding signal,GABPA,"1.13 fold enrichment (6-mer frequency, TF over GST control)"
same,binding signal,ERG,"1.11 fold enrichment (6-mer frequency, TF over GST control)"
same,binding signal,ELF1,"1.07 fold enrichment (6-mer frequency, TF over GST control)"
same,binding signal,SPIB,"1.02 fold enrichment (6-mer frequency, TF over GST control)"
same,binding signal,FEV,"1.03 fold enrichment (6-mer frequency, TF over GST control)"
same,binding signal,ETV5,"1.06 fold enrichment (6-mer frequency, TF over GST control)"
same,binding signal,ELF4,"1.12 fold enrichment (6-mer frequency, TF over GST control)"
same,binding signal,ELK4,"1.1 fold enrichment (6-mer frequency, TF over GST control)"
same,binding signal,ETV2,"1.11 fold enrichment (6-mer frequency, TF over GST control)"
same,binding signal,ELF3,"1.04 fold enrichment (6-mer frequency, TF over GST control)"
same,binding signal,ETV1,"1.15 fold enrichment (6-mer frequency, TF over GST control)"
same,binding signal,ERF,"1.08 fold enrichment (6-mer frequency, TF over GST control)"
same,binding signal,ETV3L,"1.08 fold enrichment (6-mer frequency, TF over GST control)"
same,binding signal,ETS2,"1.07 fold enrichment (6-mer frequency, TF over GST control)"
same,binding signal,SPDEF,"1.06 fold enrichment (6-mer frequency, TF over GST control)"
same,binding signal,ETV7,"1.1 fold enrichment (6-mer frequency, TF over GST control)"
same,binding signal,ETV3,"1.01 fold enrichment (6-mer frequency, TF over GST control)"
same,binding signal,ETV6,"1.07 fold enrichment (6-mer frequency, TF over GST control)"
